From PubChem BioAssay (NCI)
The panel holds about 79,000 compounds, 15% with a hit somewhere; the sample as a whole holds those more often. Rule as the data show it: active = growth inhibition above about 70%; inactive = the rest.

Assays:
[1] = NCI Yeast Anticancer Drug Screen. Data for the rad50 strain (AID 155);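 also: 0% = growth of vehicle-only cultures of the same strain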; conditions: S. cerevisiae rad50 strain growth inhibition; at 50.0 µM; stronger effect = higher value
Method in brief: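 DNA repair mutant yeast, compound exposure, growth read-out; inhibition is taken relative to vehicle.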

[2] = NCI Yeast Anticancer Drug Screen. Data for the mec2-1 strain (AID 157); conditions: S. cerevisiae mec2-1 strain, at 50.0 µM, stronger effect = higher value
Method in brief: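 Readout is yeast growth inhibition, normalised to vehicle-treated controls, in the mec2-1 strain exposed to compound.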

[3] = NCI Yeast Anticancer Drug Screen. Data for the mlh1 rad18 strain (AID 175); conditions: S. cerevisiae mlh1 rad18 strain growth inhibition; at 50.0 µM; stronger effect = higher value
Method in brief: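 Test agents were incubated with a yeast strain of defined genotype (DNA damage repair defect). Inhibition of growth was derived by comparison with vehicle-exposed cultures.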

Measured: growth inhibition

CCN(CC)c1ccc(N=Cc2ccccc2S(=O)(=O)O)cc1
inactive: [1] 0.9% | [2] -11.4% | [3] 34%

ClCCCC1(CCCCl)OCCO1
inactive: [1] -21.3% | [2] -25.1% | [3] -2.2%

Cc1ccccc1NC(=S)Nc1ccccn1
inactive: [1] 22% | [2] -0.3% | [3] 10.3%

N#C/C(=C1C=C/C(=N/O)C(Br)=C/1)c1ccccc1
inactive: [1] 50.1% | [2] 13.2% | [3] 22%

CC1CC(C)(C)N=C(Cc2ccccc2)O1 (stereo unspecified)
inactive: [1] -26.6% | [2] -11.6% | [3] 2.05%

COc1ccc(C(C#N)N2CCOCC2)cc1 (stereo unspecified)
inactive: [1] 17.8% | [2] -11.7% | [3] 5.35%

O=C(O)c1ccc(NCn2c(=S)[nH]c3ccccc32)cc1O
inactive: [1] -7.6% | [2] -42.5% | [3] -16.2%

CC(/C=N/N1C(=O)c2ccccc2C1=O)c1ccccc1 (stereo unspecified)
inactive: [1] 12.8% | [2] -11.6% | [3] -10.8%

NC(=S)N/N=C/c1cc([N+](=O)[O-])ccc1Cl
inactive: [1] 10.8% | [2] -9.75% | [3] 10.2%

N#C/C(=C/c1ccc(O)c(O)c1)C(N)=O
inactive: [1] 23.6% | [2] -4.15% | [3] 17.1%

CCC(=O)N/N=C/C=N/NC(=O)c1ccncc1
inactive: [1] -30.7% | [2] -31.8% | [3] -7.25%

O=C(O)CSCc1nc2ccccc2[nH]1
inactive: [1] -10.8% | [2] -15.7% | [3] 41.8%

CN(c1ccccc1Cl)S(C)(=O)=O
inactive: [1] -4.2% | [2] -42.6% | [3] -0.25%

Cc1c(Cl)cccc1N1C(=O)CC(Sc2ccccc2N)C1=O (stereo unspecified)
inactive: [1] 1.05% | [2] -13.9% | [3] 3%

COc1ccc(-c2cc(=O)c3c(C)cc(O)cc3o2)cc1OC
inactive: [1] 6.55% | [2] 7.6% | [3] 44.2%

CCn1c(C)nc2cc(S(=O)(=O)CS(C)(=O)=O)ccc21
inactive: [1] 17% | [2] -12.8% | [3] 19.8%

CC(C)CC(Br)C(=O)NC(CC(C)C)C(=O)O (stereo unspecified)
inactive: [1] -26.2% | [2] -27.9% | [3] -23.2%

O=C1c2ccccc2C(=O)N1/N=C/c1ccc2c(c1)OCO2
inactive: [1] 22.5% | [2] 10.2% | [3] 18.4%

Cc1ccc(N2C(=O)CC(Sc3ccccc3N)C2=O)cc1 (stereo unspecified)
inactive: [1] -8.75% | [2] -17.4% | [3] -9.3%

COC(=O)C1=CCCC2CN3CCc4c([nH]c5ccccc45)C3CC12 (stereo unspecified)
inactive: [1] 13.8% | [2] -7.8% | [3] 18%

O=c1oc(-c2ccc(Cl)cc2)nc2cc(Cl)ccc12
inactive: [1] -20.6% | [2] -14.7% | [3] -20.8%

COc1cccc(CNc2ccc(SC)cc2)c1OC
inactive: [1] 10.2% | [2] 12.9% | [3] 18.9%

C=CN1C(=O)N(C=C)C(C)(CC(C)C)C1=O (stereo unspecified)
inactive: [1] 3.6% | [2] -5.55% | [3] 15.8%

NC(=O)C(c1ccccc1)N1CCCC1 (stereo unspecified)
inactive: [1] 2.05% | [2] -17.9% | [3] -0.55%

Clc1ccc(C(c2cccs2)N2CCNCC2)cc1 (stereo unspecified)
inactive: [1] 5.45% | [2] -2.75% | [3] 5.35%

Fc1ccc(P(c2ccc(F)cc2)c2ccc(F)cc2)cc1
inactive: [1] 41.4% | [2] 9.6% | [3] 19.1%

CC1CCN(c2ccc([N+](=O)[O-])cc2[N+](=O)[O-])CC1
inactive: [1] 42.2% | [2] 3.85% | [3] 25.6%

CCOc1ccc(Br)cc1/C=N/NS(=O)(=O)c1ccc(C)cc1
inactive: [1] 46.7% | [2] 29.1% | [3] 8.35%

Cc1ccc(-c2noc(CC(=O)c3ccc([N+](=O)[O-])cc3)n2)cc1
inactive: [1] 14.4% | [2] 5.85% | [3] 38.8%

O=C1Nc2ccccc2/C1=N/N=C/c1cc(Cl)cc(Cl)c1O
inactive: [1] 32.7% | [2] 9.4% | [3] 20.1%

S=C=NC1CCCCCCCCCCC1
inactive: [1] 18.9% | [2] -3.9% | [3] 36.6%

COc1cc(C(=O)N/N=C/c2ccc(N(C)C)cc2)cc(OC)c1OC
inactive: [1] -32.2% | [2] -45.2% | [3] -20.8%

CCCCCCC(=O)CCCCCCCCCCCCC(=O)OC
inactive: [1] 2.3% | [2] -1.65% | [3] 12.7%

Cc1ccc2oc(C)[n+](CCC(=O)O)c2c1
inactive: [1] 15.7% | [2] 6.45% | [3] 42%

CN1C(=S)c2ccccc2S1(=O)=O
inactive: [1] -6.6% | [2] -14.4% | [3] 24.2%

COc1ccc(NC(=S)Nc2ccccn2)cc1
inactive: [1] -9.3% | [2] -12.3% | [3] 0.65%

CC1=NOC(=O)C1C(C)(C)C1C(=O)ON=C1C (stereo unspecified)
inactive: [1] 8.25% | [2] -0.7% | [3] -18.4%

CCCCCCCCCCCCCCCCOc1ccc(C(=O)NN)cc1N
inactive: [1] -18.6% | [2] -29.9% | [3] -14.6%

Cc1ccc(S(=O)(=O)N2CCC(O)(c3ccccc3)CC2)cc1
inactive: [1] -3.05% | [2] -36.3% | [3] -2.7%

O=[N+]([O-])c1ccc2nc3c(nc2c1)-c1cccc2cccc-3c12
inactive: [1] 2.15% | [2] -15.9% | [3] 12.3%

CSc1sc2cc([N+](=O)[O-])ccc2[n+]1C
inactive: [1] -0.4% | [2] -7.6% | [3] 55.4%

CCOC(=O)c1nc2cc(C)c(C)cc2[nH]c1=O
inactive: [1] 5.45% | [2] -5.4% | [3] -1.85%
